PubChem BioAssay AID434955 (Southern Research Specialized Biocontainment Screening …, 2010)
In all, about 330,000 compounds went through this assay and about 880 (0.27%) were called active. Roughly 1% stayed inconclusive and do not appear here. No rule for the calls is given here. Not all results are given here.

Assay: beta-lactam sensitization of Mtb H37Rv, H37Rv (AID 434955);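 also: growth measured after seven days incubation then overnight dye step; 0% = bacteria only wells and 100% = bacteria with antibiotic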
Details: M. tuberculosis H37Rv growth with meropenem, percent inhibition, at 25 µM
[1] = measured here: primary screen without meropenem

Row | Compound | inhibition (stronger effect = higher value) | inhibition [1]
1 | CN(c1ccccc1)S(=O)(=O)c1cccc(C(=O)NNC(=O)c2ccncc2)c1 | -14.5% (inactive) | 10.4%
2 | COc1ccccc1C(=O)N/C(=C/c1ccco1)C(=O)Nc1ccc(C(=O)O)cc1 | 5.03% (inactive) | 3.35%
3 | CCOC(=O)C(=O)C1C(=O)Nc2ccccc21 (stereo not given) | 5.13% (inactive) | 3%
4 | COc1cc(NS(=O)(=O)c2ccc(NC(=O)c3ccc(S(=O)(=O)N4CCCCC4)cc3)cc2)ncn1 | -5.84% (inactive) | -4.25%
5 | Cc1ccc(C(=O)N2CCC(n3nccc3NC(=O)Nc3cccc(F)c3)CC2)cn1 | -9.41% (inactive) | -4.97%
6 | COc1ccccc1N(C(=O)Cn1nnc2ccccc21)C(C(=O)NCc1ccco1)c1ccc(C)o1 (stereo not given) | -4.29% (inactive) | -5.41%
7 | CCN(Cc1nc2ccccc2c(=O)[nH]1)Cc1cc(=O)oc2cc(C)c(C)cc12 | 1.77% (inactive) | -4.21%
8 | COc1cccc(N2CC(NC(=O)c3ccc4ccccc4c3)CC2=O)c1 (stereo not given) | -3.62% (inactive) | 10.2%
9 | O=C(CC1OC(=O)c2ccccc21)NC1CCCCC1 (stereo not given) | 2.15% (inactive) | 2.66%
10 | COc1ccccc1CCCNC(=O)C1CCC(=O)N(CCN2CCOCC2)C1 (stereo not given) | 1.01% (inactive) | -9.27%
11 | Cc1cc(C)c2nc3nc(C)cc(C)c3c(N)c2c1 | 6.08% (inactive) | 4.53%
12 | CCC(C)N(C(=O)COC(=O)c1nc(Cl)ccc1Cl)C1CCS(=O)(=O)C1 (stereo not given) | -10.3% (inactive) | -10.3%
13 | CCn1c(CNC(=O)c2ccco2)nnc1SCC(=O)Nc1cccc(F)c1 | -8.4% (inactive) | -1.57%
14 | O=c1cc(CN2CCN(c3cccc(Cl)c3)CC2)c2cc3c(cc2o1)CCCC3 | -11.5% (inactive) | 1.9%
15 | COc1ccc(-c2ccc(OC(=O)NC3CCS(=O)(=O)C3)cc2)cc1 (stereo not given) | 87.1% (inactive) | 66.5%
16 | COCCOC(=O)C1=C(C)NC(=O)NC1c1cc2c(cc1Br)OCO2 (stereo not given) | -3.19% (inactive) | 0.53%
17 | Cc1ccc(C(=O)N2CCN(S(=O)(=O)N3CCOCC3)CC2)cc1 | -7.62% (inactive) | -3.45%
18 | CC(C)Cc1ccc(S(=O)(=O)N2CCN(C(=O)c3ccco3)CC2)cc1 | 1.6% (inactive) | -4.13%

Row | Compound | inhibition (stronger effect = higher value) | inhibition [1]
19 | C/C(=N/O)c1ccc(N2C(=O)C3C4C=CC(C3C2=O)C2C3C(=O)N(c5ccc(/C(C)=N/O)cc5)C(=O)C3C42)cc1 (stereo not given) | -4.77% (inactive) | -7.58%
20 | Cc1ccc(S(=O)(=O)N(CC(O)CN2C(=O)NC(C)(C)C2=O)c2cccc([N+](=O)[O-])c2)cc1 (stereo not given) | 16.4% (inactive) | 4.68%
21 | CC/S(CC1CC1(Cl)Cl)=N\S(=O)(=O)c1ccc(C)cc1 (stereo not given) | -10.6% (inactive) | -11.9%
22 | CCOc1cc(NC(=O)CCl)c(OCC)cc1NC(C)=O | 90.5% (inactive) | 98.2%
23 | CC(C)CCOc1ccc(C(=O)C[N+]2(C)CCOCC2)cc1 | -6.59% (inactive) | 4.15%
24 | COC(=O)C(C)N=Cc1ccccc1 (stereo not given) | -4.31% (inactive) | 0.46%
25 | O=C(C1CC(=O)N(C2CCCCC2)C1)N1CCN(c2ccccc2)CC1 (stereo not given) | 0.44% (inactive) | 1.29%
26 | O=[N+]([O-])c1c(NCCO)cc(Sc2nc3ccccc3s2)c2nonc12 | 95.6% (inactive) | 96%
27 | O=C(NCc1ccc2c(c1)OCO2)c1cc([N+](=O)[O-])ccc1N1CCOCC1 | -1.78% (inactive) | -2.18%
28 | COc1ccc(NC(=O)COc2ccc(C(=O)c3ccc(F)cc3)cc2)cc1S(N)(=O)=O | 7.84% (inactive) | 10.7%
29 | N#Cc1ccc(COC(=O)Cn2nnc(-c3ccccc3)n2)cc1 | 2.69% (inactive) | 0.73%
30 | O=C(COC(=O)Cc1ccccc1F)NNC(=O)c1ccc(Cl)cc1 | -6.06% (inactive) | 20.8%
31 | CC(=O)Nc1ccc(NC(=O)CSc2nnnn2-c2ccccc2F)cc1 | -2.11% (inactive) | -2.67%
32 | CC(C)c1nc(CNC(=O)CC2C(=O)NCCN2Cc2ccoc2)cs1 (stereo not given) | -7.57% (inactive) | -8.36%
33 | O=C(CC1SC(=Nc2ccccc2F)N(CCN2CCOCC2)C1=O)Nc1ccc(F)cc1F (stereo not given) | 3.51% (inactive) | 2.75%
34 | CCc1ccc(-c2cc3c(=O)n(CC(=O)NCCCN4CCN(Cc5ccccc5)CC4)nc(C)n3n2)cc1 | 99.7% (inactive) | 99.5%
35 | CO/N=C(/CS(=O)(=O)c1ccc(Br)cc1)c1ccc(OC)cc1 | -4.01% (inactive) | -5.94%
